Laboratory results published in PubChem BioAssay.
The source made the active and inactive calls.

What was measured:
[1] = test system: Plasmodium falciparum Sir2 (PF13_0152, Sir2A); assay: Plasmodium falciparum Sir2A binding compounds – biochemical, small-molecule microarray, 635 nm fluorescence, primary screen (AID 1098); conditions: fluorescence 635 nm, higher = more signal;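 note: score merges spot fluorescence intensity with its signal-to-noise ratio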
[2] = probe aDKK1 binding to arrayed compounds – biochemical, biotinylated probe, 635/667 nm fluorescence, primary screen (AID 1099); conditions: small-molecule microarray, higher = more signal;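 note: score merges 667nm spot fluorescence with signal to noise across triplicate slides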
[3] = probe aCHRDL2 binding to arrayed compounds – biochemical, biotinylated probe, 635/667 nm fluorescence, primary screen (AID 1100); conditions: small-molecule microarray, higher = more signal
[4] = change in splice reporter luminescence, either direction, cell-based, HEK293, spliceosome inhibition project, primary screen (AID 1101); conditions: HEK293 splicing luciferase reporter, 24 h, higher = more signal, called active from +8 up or from −8 down;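 note: HEK293 cells carrying a splicing-competent luciferase reporter gene; test concentration not given here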
[5] = target: Fibroblast growth factor 10 (Homo sapiens) (UniProt O15520); assay: compounds binding fibroblast growth factor 10 – biochemical, small-molecule microarray, 635 nm fluorescence, primary screen (AID 1102); conditions: FGF10 binding, fluorescence 635 nm, higher = more signal
Chain of Fibroblast growth factor 10 (Homo sapiens) (O15520 whole entry, looked up): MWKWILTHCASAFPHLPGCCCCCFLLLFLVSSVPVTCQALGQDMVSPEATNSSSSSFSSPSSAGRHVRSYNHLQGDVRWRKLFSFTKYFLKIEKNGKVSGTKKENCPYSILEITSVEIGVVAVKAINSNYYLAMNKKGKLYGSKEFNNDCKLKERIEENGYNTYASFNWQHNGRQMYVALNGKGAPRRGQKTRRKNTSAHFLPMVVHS

[6] = test system: glycogen synthase kinase-3 (GSK3A per assay name; protocol says GSK3B); assay: compounds binding glycogen synthase kinase-3 – biochemical, small-molecule microarray, 635 nm fluorescence, GSK3A, primary screen (AID 1103); conditions: fluorescence 635 nm, higher = more signal; note: the record names both GSK3A and GSK3B
[7] = target: Epidermal growth factor receptor (Homo sapiens) (UniProt P00533); assay: compounds binding epidermal growth factor receptor – biochemical, small-molecule microarray, 635 nm fluorescence, primary screen (AID 1104); conditions: EGFR binding, higher = more signal;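 note: score merges 667 nm emission intensity with spot signal to noise over triplicate slides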
Chain of Epidermal growth factor receptor (Homo sapiens) (P00533 whole entry, looked up): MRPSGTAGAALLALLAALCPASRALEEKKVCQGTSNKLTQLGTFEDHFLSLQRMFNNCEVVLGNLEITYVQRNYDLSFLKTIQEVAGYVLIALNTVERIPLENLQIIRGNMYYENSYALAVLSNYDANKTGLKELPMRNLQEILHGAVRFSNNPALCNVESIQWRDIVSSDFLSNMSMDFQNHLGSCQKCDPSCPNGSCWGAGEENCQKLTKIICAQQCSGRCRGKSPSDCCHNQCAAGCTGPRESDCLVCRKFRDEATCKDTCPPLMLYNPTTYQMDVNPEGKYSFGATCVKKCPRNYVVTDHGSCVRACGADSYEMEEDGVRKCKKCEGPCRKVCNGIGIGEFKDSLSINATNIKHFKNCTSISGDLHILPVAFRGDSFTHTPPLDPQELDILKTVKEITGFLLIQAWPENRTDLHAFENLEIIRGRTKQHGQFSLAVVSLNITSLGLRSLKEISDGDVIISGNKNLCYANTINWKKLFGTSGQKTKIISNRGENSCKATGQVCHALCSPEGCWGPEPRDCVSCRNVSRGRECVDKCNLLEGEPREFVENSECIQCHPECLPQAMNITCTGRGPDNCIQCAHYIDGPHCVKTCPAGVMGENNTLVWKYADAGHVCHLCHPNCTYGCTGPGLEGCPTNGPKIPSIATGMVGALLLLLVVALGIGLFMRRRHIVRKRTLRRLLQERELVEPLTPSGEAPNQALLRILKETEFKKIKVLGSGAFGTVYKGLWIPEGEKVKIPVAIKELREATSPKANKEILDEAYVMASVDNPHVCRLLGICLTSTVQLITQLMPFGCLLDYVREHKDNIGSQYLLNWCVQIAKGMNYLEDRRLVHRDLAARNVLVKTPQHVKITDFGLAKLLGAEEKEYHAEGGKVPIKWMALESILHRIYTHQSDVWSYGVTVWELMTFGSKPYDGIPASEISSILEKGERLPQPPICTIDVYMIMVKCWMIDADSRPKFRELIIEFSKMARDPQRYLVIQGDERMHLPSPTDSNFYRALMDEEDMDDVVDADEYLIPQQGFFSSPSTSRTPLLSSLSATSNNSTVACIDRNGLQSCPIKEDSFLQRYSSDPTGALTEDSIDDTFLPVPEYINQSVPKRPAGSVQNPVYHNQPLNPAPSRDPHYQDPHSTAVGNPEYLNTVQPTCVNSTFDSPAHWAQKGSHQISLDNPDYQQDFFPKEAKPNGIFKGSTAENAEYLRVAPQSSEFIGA

[8] = target: Follistatin-related protein 3 (Homo sapiens) (UniProt O95633); assay: compounds binding follistatin-related protein 3 – biochemical, small-molecule microarray, 635 nm fluorescence, primary screen (AID 1105); conditions: FSTL3 binding, higher = more signal;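 note: score merges emission near 667 nm and signal to noise per printed spot across three slides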
Chain of Follistatin-related protein 3 (Homo sapiens) (O95633 whole entry, looked up): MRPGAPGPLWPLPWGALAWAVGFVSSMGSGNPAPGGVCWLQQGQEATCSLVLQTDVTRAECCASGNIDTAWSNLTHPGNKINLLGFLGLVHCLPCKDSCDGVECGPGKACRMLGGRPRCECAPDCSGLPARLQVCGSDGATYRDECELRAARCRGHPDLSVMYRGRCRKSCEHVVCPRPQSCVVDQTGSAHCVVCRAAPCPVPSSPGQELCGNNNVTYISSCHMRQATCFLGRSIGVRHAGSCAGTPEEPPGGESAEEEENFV

[9] = target: Dickkopf-related protein 1 (Homo sapiens) (UniProt O94907); assay: small molecules binding DKK1 protein – biochemical, small-molecule microarray, 635 nm fluorescence scan, primary screen (AID 1106); conditions: higher = more signal;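 note: score merges emission near 667 nm with signal to noise over three replicate slides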
Chain of Dickkopf-related protein 1 (Homo sapiens) (O94907 whole entry, looked up): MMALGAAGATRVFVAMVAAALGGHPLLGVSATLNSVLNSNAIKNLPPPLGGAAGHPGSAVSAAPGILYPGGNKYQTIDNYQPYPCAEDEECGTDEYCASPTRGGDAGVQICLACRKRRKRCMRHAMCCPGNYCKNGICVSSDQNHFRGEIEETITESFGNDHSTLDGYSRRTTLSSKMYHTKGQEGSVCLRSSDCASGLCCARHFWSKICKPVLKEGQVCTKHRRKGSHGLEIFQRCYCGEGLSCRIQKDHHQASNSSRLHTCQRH

[10] = test system: Inhibin beta A chain (activin A); assay: small molecules binding activin A – biochemical, small-molecule microarray, 635 nm fluorescence scan, primary screen (AID 1107); conditions: INHBA, higher = more signal;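 note: mouse activin A protein probed at 4.33 µg/mL on printed slides; score merges bound-protein fluorescence near 667 nm with spot signal-to-noise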
[11] = test system: Human papillomavirus type 1a protein E7 (residues 44-93); assay: small molecules binding HPV E7 44-93 – biochemical, small-molecule microarray, residues 44-93, 635 nm fluorescence, primary screen (AID 1108); conditions: fluorescence 635 nm, higher = more signal;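 note: E7 fragment applied at 1 µg/mL in TBST for 1 h at 4 C; score combines spot fluorescence with its signal to noise ratio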
[12] = hepatitis C replication reporter changes, two-sided – Huh7 cells, luciferase reporter, HCV replication inhibitor project, primary screen (AID 1109); conditions: Huh7 HCV replicon luciferase reporter, 48 h; higher = more signal;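 note: huh7 hepatoma cells harbouring a luciferase neomycin HCV replicon reporter; luciferase luminescence as measure of HCV replicon replication; test concentration not given here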
[13] = target: Left-right determination factor 2 (Homo sapiens) (UniProt O00292); assay: small molecules binding LEFTY2 protein – biochemical, small-molecule microarray, 635 nm fluorescence scan, primary screen (AID 1110); conditions: higher = more signal
Chain of Left-right determination factor 2 (Homo sapiens) (O00292 whole entry, looked up): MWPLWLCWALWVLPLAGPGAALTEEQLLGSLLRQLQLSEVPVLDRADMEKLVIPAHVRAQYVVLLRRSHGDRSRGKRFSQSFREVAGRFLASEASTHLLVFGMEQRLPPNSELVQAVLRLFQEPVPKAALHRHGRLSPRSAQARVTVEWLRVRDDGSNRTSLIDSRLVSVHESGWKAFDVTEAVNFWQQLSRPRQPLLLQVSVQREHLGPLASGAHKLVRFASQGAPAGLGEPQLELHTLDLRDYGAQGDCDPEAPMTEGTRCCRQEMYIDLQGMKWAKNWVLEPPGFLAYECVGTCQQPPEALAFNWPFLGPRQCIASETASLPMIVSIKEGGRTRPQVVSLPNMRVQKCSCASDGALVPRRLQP

[14] = target: Calmodulin-1 (Homo sapiens) (UniProt P0DP23); assay: small molecules binding calmodulin-1 with EGTA – biochemical, small-molecule microarray, Cy5-labelled CALM1, profiling panel (AID 1111); conditions: Cy5-CALM1 binding fluorescence, higher = more signal;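 note: labelled calmodulin applied in Tris saline Tween buffer holding calcium plus EGTA and DTT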
[15] = target: Calmodulin-1 (Homo sapiens) (UniProt P0DP23); assay: small molecules binding Ca-loaded calmodulin-1 – biochemical, small-molecule microarray, Cy5-labelled CALM1, plus calcium, artefact control for SMM control-protein annotation, profiling panel (AID 1112); conditions: Cy5-CALM1 binding fluorescence, higher = more signal;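 note: score merges spot fluorescence with signal to noise from triplicate slides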
[16] = probe aWnt5a binding to arrayed compounds – biochemical, biotinylated probe, 635/667 nm fluorescence, primary screen (AID 1113); conditions: small-molecule microarray, higher = more signal;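 note: score merges 667 nm fluorescence intensity with signal-to-noise per printed feature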
[17] = probe aShh binding to arrayed compounds – biochemical, biotinylated probe, 635/667 nm fluorescence, primary screen (AID 1114); conditions: small-molecule microarray, higher = more signal;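 note: probe is biotin-labelled aShh protein from a stem cell growth factor screen; measures binding of labelled protein to compounds printed on the slide; score merges feature fluorescence at 667 nm with signal-to-noise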
[18] = probe aNog binding to arrayed compounds – biochemical, biotinylated probe, 635/667 nm fluorescence, primary screen (AID 1115); conditions: small-molecule microarray, higher = more signal;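 note: probe is biotinylated aNog protein used at 0.15 µg/mL for 1 h at 4 C; z-score combines 667 nm fluorescence of each spot with its signal to noise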
[19] = target: Torsin-1A-interacting protein 1 (Homo sapiens) (UniProt Q5JTV8); assay: compound microarray binding of lysate hLAP1 – cell lysate, small-molecule microarray, COS7 lysate, 635/667 nm fluorescence, primary screen (AID 1116); conditions: 635 nm fluorescence, higher = more signal
Chain of Torsin-1A-interacting protein 1 (Homo sapiens) (Q5JTV8 whole entry, looked up): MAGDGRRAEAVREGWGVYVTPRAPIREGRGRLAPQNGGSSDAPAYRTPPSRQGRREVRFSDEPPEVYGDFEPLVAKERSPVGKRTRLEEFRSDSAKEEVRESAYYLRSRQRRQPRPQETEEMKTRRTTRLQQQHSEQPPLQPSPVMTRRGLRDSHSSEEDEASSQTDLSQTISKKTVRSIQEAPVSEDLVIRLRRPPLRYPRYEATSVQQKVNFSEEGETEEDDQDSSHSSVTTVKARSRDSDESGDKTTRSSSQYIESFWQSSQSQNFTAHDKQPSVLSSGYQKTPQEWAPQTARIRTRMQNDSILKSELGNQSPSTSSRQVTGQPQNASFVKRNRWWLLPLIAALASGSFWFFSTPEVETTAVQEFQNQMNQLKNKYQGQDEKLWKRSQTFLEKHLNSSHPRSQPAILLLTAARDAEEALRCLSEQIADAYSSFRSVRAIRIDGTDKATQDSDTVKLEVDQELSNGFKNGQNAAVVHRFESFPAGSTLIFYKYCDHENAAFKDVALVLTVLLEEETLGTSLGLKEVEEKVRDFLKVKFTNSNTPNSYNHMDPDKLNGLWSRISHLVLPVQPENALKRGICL

[20] = target: Alpha-bungarotoxin (Bungarus multicinctus) (UniProt P60615); assay: compounds binding labelled alpha-BTX control protein – biochemical, small-molecule microarray, Alexa647 label, 635/667 nm fluorescence, artefact control for SMM control protein annotation, profiling panel (AID 1117); conditions: alpha-BTX-A647 binding fluorescence, higher = more signal
Chain of Alpha-bungarotoxin (Bungarus multicinctus) (P60615 whole entry, looked up): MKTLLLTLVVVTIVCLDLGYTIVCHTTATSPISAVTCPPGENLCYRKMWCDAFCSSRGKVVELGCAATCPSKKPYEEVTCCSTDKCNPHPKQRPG

SMILES | composite z-score [1] | composite z-score [2] | composite z-score [3] | z-score [4] | composite z-score [5] | composite z-score [6] | composite z-score [7] | composite z-score [8] | composite z-score [9] | composite z-score [10] | composite z-score [11] | z-score [12] | composite z-score [13] | composite z-score [14] | composite z-score [15] | composite z-score [16] | composite z-score [17] | composite z-score [18] | composite z-score [19] | composite z-score [20]
CN(C)C(=O)[C@@]1(CCS(=O)(=O)c2ccccc2)N=C(c2ccc(OCCCO)cc2)O[C@H]1c1ccccc1CN=[N+]=[N-] | 1.02 | 0.182 | 0.286 | -0.863 (inactive) | 1.41 | 1.36 | 0.27 | 0.922 | 0.52 | 0.69 | 1.42 | -1.28 | 0.446 | 1.42 | -0.335 | 0.063 | 0.108 | -0.274 | 1.09 | 1.06
COCCOC(=O)N1C(=O)[C@@]2(c3cc(C#CCNC(N)=O)ccc31)[C@H](c1ccc(OCCO)cc1)N1[C@H](c3ccccc3)[C@H](c3ccccc3)OC(=O)[C@H]1[C@@H]2C(=O)N1CCN(c2ncccn2)CC1 | 0.832 | 0.46 | 0.978 | -0.37 (inactive) | 1.25 | 0.824 | 0.612 | 1.3 | 0.564 | 1.46 | 1.23 | -0.0743 | 0.93 | 0.515 | 0.53 | 0.0657 | -0.138 | -0.0724 | 0.895 | 0.505
O=C1c2ccccc2[C@](Cc2ccccc2I)(C(=O)NC2CC2)[C@H](c2ccc(CO)cc2)N1Cc1ccccc1Cl | 0.453 | 0.831 | 0.995 | 0.119 (inactive) | 0.652 | 1.28 | -0.0191 | 0.345 | 0.0978 | 1.02 | 1.06 | -1.4 | -0.112 | 0.638 | 0.61 | -0.0701 | 0.755 | 0.139 | 0.747 | 0.09
COc1ccc(C(=O)Nc2ccc(CN3C(=O)[C@]4(O[C@H](CCn5cc([C@H](O)c6ccccc6)nn5)[C@@H]([Si](C)(C)c5ccc(OC)cc5)[C@@H]4C)c4ccccc43)cc2)cc1 | 0.789 | 0.294 | 0.824 | -1.41 (inactive) | -0.09 | -0.109 | -0.39 | -0.113 | 0.102 | 1.47 | 0.237 | -4.97 | -0.48 | -0.0217 | 0.187 | 0.158 | -0.453 | 0.0771 | 0.706 | 1.14
CCC[C@@H]1C[C@@]1(CCC)[C@@H](NC(=O)c1cccs1)c1ccc(Cl)cc1 | -0.67 | 0.119 | 1.09 | -1.15 (inactive) | -0.341 | -0.919 | -2.21 | -2.17 | -1.76 | 0.948 | -0.364 | -2.05 | -2.42 | 0.883 | 0.881 | 0.0529 | 0.29 | 1.39 | -0.506 | -0.0153
